The structures appear in SMILES notation. Records with an inconclusive call do not appear. Calls of active or inactive are those of the source. Calls follow the shape of the dose curve; as a rule, active = well fitted curve in the direction sought with a large enough effect; inconclusive = small, poorly fitted or top-dose-only effect, or another doubt; inactive = no such curve, though single readings can be large; an effect the other way counts as inactive or inconclusive.

The text below walks through data of PubChem BioAssay (NCATS).

A short description of experiment [1]: Quantitative High-Throughput drug screen in 47 multiple myeloma cell lines against the NCATS MIPE library collection: NCIH929_DSMZ cell viability assay (AID 1918978). Also: nearly all actives have a fitted effect of over 35% in size. Also: potency is read from the fitted curve at half-maximal effect. The essentials:
(§1)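 Myeloma cells (500/well) treated with MIPE 4.0 compounds for 48 h at 37 °C, 5% CO2. Viability read as ATP via CellTiter-Glo luminescence after 5 min at RT; DMSO-only wells = 100%, media-only = 0% viability.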

Experiment [2] is described as follows: Quantitative High-Throughput drug screen in 47 multiple myeloma cell lines against the NCATS MIPE library collection: MM1S_ATCC cell viability assay (AID 1918980). Also: nearly all actives have a fitted effect of over 45% in size. Also: potency is read from the fitted curve at half-maximal effect. The procedure, abridged:
as §1

Experiment [3] can be described thus: Quantitative High-Throughput drug screen in 47 multiple myeloma cell lines against the NCATS MIPE library collection: MM1R_ATCC cell viability assay (AID 1918981). Also: nearly all actives have a fitted effect of over 35% in size. Also: potency is read from the fitted curve at half-maximal effect. The essentials: as §1
Experiment [4] in a line: Quantitative High-Throughput drug screen in 47 multiple myeloma cell lines against the NCATS MIPE library collection: LP1_DSMZ cell viability assay (AID 1918982). Also: nearly all actives have a fitted effect of over 35% in size. Also: potency is read from the fitted curve at half-maximal effect. The procedure, abridged: as §1
A short description of experiment [5]: Quantitative High-Throughput drug screen in 47 multiple myeloma cell lines against the NCATS MIPE library collection: KMS28PE_JCRB cell viability assay (AID 1918983). Also: nearly all actives have a fitted effect of over 35% in size. Also: potency is read from the fitted curve at half-maximal effect. The essentials: as §1
The nature of experiment [6]: Quantitative High-Throughput drug screen in 47 multiple myeloma cell lines against the NCATS MIPE library collection: OCIMY1_PLB cell viability assay (AID 1918979). The essentials: as §1
A short description of experiment [7]: Quantitative High-Throughput drug screen in 47 multiple myeloma cell lines against the NCATS MIPE library collection: KMS34_JCRB cell viability assay (AID 1918985). Also: nearly all actives have a fitted effect of over 40% in size. Also: potency is read from the fitted curve at half-maximal effect. The procedure, abridged:
as §1

Experiment [8] can be described thus: Quantitative High-Throughput drug screen in 47 multiple myeloma cell lines against the NCATS MIPE library collection: L363_DSMZ cell viability assay (AID 1918984). Also: nearly all actives have a fitted effect of over 40% in size. Also: potency is read from the fitted curve at half-maximal effect. The essentials: as §1

In the case of `COc1ccc(-c2coc3cc(O)ccc3c2=O)cc1`, the Potency result in experiment [1], in experiment [2], in experiment [3] and in experiment [4] was “inactive” in each case.
Take `CC1(C)O[C@H]2C[C@@H]3[C@H]4CCC5=CC(=O)C=C[C@]5(C)[C@@]4(F)[C@@H](O)C[C@]3(C)[C@]2(C(=O)CO)O1`: the Potency in experiment [1] was 26.4 µM (active); in experiment [2], 0.0132 µM (active); in experiment [4], 0.0132 µM (active). Further, in experiment [5], the Potency result was “inactive”.
Turning to `CC1(C)CCC[C@@]2(C)[C@@H]1CC[C@@]1(C)OC(=O)C[C@H]21`, the Potency result in experiment [1], in experiment [6], in experiment [4] and in experiment [5] was “inactive” in each case.
`CN(C)c1cc(NC(=O)CNC(C)(C)C)c(O)c2c1C[C@@H]1C[C@H]3[C@H](N(C)C)C(=O)C(C(N)=O)=C(O)[C@@]3(O)C(=O)C1=C2O`: the Potency entry in experiment [1], in experiment [2], in experiment [4] and in experiment [5] was “inactive” throughout. Besides, in experiment [3], the Potency is 18.7 µM (active).
Consider `Cc1ccccc1C(C(=O)NC1CCCCC1)N(C(=O)Cn1ccnc1C)c1cccc(F)c1` (configuration not stated), for which the Potency result in experiment [1] and in experiment [6] was “inactive” throughout. Moreover, the Potency is 13.2 µM (active) in experiment [4] and 20.9 µM (active) in experiment [7].
Turning to `O=c1cc(-c2ccccc2)oc2cc(O)cc(O)c12`, the Potency result in experiment [1], in experiment [6], in experiment [3] and in experiment [7] was “inactive” each time. Also, the Potency in experiment [8] is 16.6 µM (active).
Take `NS(=O)(=O)c1ccc(NC2=CC(=O)c3ccccc3C2=O)cc1`: the Potency is 26.4 µM (active) in experiment [1], 2.35 µM (active) in experiment [4] and 1.66 µM (active) in experiment [8]. In addition, the Potency result in experiment [6] and in experiment [5] was “inactive” throughout.
As to `O=C(O)c1c(Cl)c(Cl)c(Cl)c(Cl)c1-c1c2cc(I)c(=O)c(I)c-2oc2c(I)c(O)c(I)cc12`, the Potency in experiment [1] was 6.62 µM (active); in experiment [2] it was 6.62 µM (active); in experiment [3], 13.2 µM (active); in experiment [5] it was 14.8 µM (active).
Consider `CC(=O)N(C)C1(c2ccccc2)CCN(CCC[C@]2(c3ccc(Cl)c(Cl)c3)CCCN(C(=O)c3ccccc3)C2)CC1`, for which the Potency is 11.8 µM (active) in experiment [1]; 20.9 µM (active) in experiment [2]; 23.5 µM (active) in experiment [3]; 26.4 µM (active) in experiment [4]; 20.9 µM (active) in experiment [5]; 5.9 µM (active) in experiment [8].
For the molecule `CO[C@H]1C[C@@H]2CC[C@@H](C)[C@@](O)(O2)C(=O)C(=O)N2CCCC[C@@H]2C(=O)O[C@H]([C@H](C)C[C@@H]2CC[C@H](OC(=O)C(C)(CO)CO)[C@H](OC)C2)CC(=O)[C@H](C)C=C(C)[C@@H](O)[C@@H](OC)C(=O)[C@H](C)C[C@H](C)C=CC=CC=C1C`, the Potency in experiment [1] was 18.7 µM (active). In addition, the Potency result in experiment [2] was “inactive”.
With `Clc1ccc(C(c2ccc(Cl)cc2)n2cc[n+](CC(OCc3ccc(Cl)cc3Cl)c3ccc(Cl)cc3Cl)c2)cc1` (configuration not stated), the Potency in experiment [1] is 9.35 µM (active); in experiment [2], 16.6 µM (active); in experiment [3], 18.7 µM (active); in experiment [4], 18.7 µM (active); in experiment [8], 6.62 µM (active).
For the molecule `CN1[C@@H]2CCC[C@@H]1CC(NC(=O)c1nn(C)c3ccccc13)C2` (some centres not stated), the Potency result in experiment [1], in experiment [2], in experiment [3], in experiment [4], in experiment [5] and in experiment [8] was “inactive” each time.
In the case of `Cc1c[nH]c(C=C2C(=O)Nc3ccccc32)c1CCC(=O)O`, the Potency result in experiment [1], in experiment [6] and in experiment [8] was “inactive” in each case. Also, in experiment [5], the Potency was 23.5 µM (active).
As for `CCOc1ccc(Nc2nc(-c3c(C)nc4ccccn34)cs2)cc1`, the Potency in experiment [1] is 0.0526 µM (active); in experiment [3] it was 0.0059 µM (active); in experiment [5], 0.0059 µM (active); in experiment [7], 0.0033 µM (active).
On to `CO[C@H]1C(=O)[C@]2(C)[C@@H](OC)C[C@H]3OC[C@@]3(OC(C)=O)[C@H]2[C@H](OC(=O)c2ccccc2)[C@]2(O)C[C@H](OC(=O)[C@H](O)[C@@H](NC(=O)OC(C)(C)C)c3ccccc3)C(C)=C1C2(C)C`, for which the Potency result in experiment [1], in experiment [3], in experiment [4] and in experiment [7] was “inactive” throughout.
Consider `O=c1cc(-c2ccc(O)cc2)oc2cc(O)cc(O)c12`, for which the results for the Potency in experiment [1], in experiment [2] and in experiment [5] were 6.62 µM (active), 8.33 µM (active) and 18.7 µM (active), respectively.
Consider `COc1ccc2cccc(CCNC(C)=O)c2c1`, for which the Potency result in experiment [1], in experiment [3], in experiment [4], in experiment [5] and in experiment [8] was “inactive” in each case.
Regarding `COc1ccc(C2Sc3ccccc3N(CCN(C)C)C(=O)C2OC(C)=O)cc1` (configuration not stated), the Potency result in experiment [1], in experiment [3] and in experiment [8] was “inactive” each time. Further, the Potency in experiment [2] is 18.7 µM (active); in experiment [4], 0.0017 µM (active).
As for `CCC(=O)O[C@]1(C(=O)CO)CC[C@H]2[C@@H]3CCC4=CC(=O)CC[C@]4(C)[C@@H]3CC[C@@]21C`, the Potency entry in experiment [1], in experiment [6] and in experiment [5] was “inactive” each time. In addition, the Potency was 5.26 µM (active) in experiment [4] and 0.0017 µM (active) in experiment [7].
On to `O=C(O)CCC1CCC(c2cc(F)ccc2F)(S(=O)(=O)c2ccc(Cl)cc2)CC1` (configuration not stated), for which the Potency in experiment [1] was 8.33 µM (active); in experiment [2], 1.66 µM (active); in experiment [8], 16.6 µM (active). For the same molecule, the Potency entry in experiment [3], in experiment [4] and in experiment [5] was “inactive” in each case.
On to `C=CCc1ccc(O)c(-c2ccc(O)c(CC=C)c2)c1`, for which, in experiment [2], the Potency is 18.7 µM (active).
In the case of `CC(C)n1nc(-c2ccc3oc(N)nc3c2)c2c(N)ncnc21`, the Potency in experiment [2] was 0.0105 µM (active); in experiment [5], 0.0023 µM (active).
With `Cc1ccn(-c2ccc(-c3ncco3)cc2)c(=O)c1-c1ccc2nc(N)ncc2c1`, the Potency result in experiment [1] and in experiment [4] was “inactive” in each case.
In the case of `COc1cc(O)c2c(c1)C(=O)c1cc(C)cc(O)c1C2=O`, the Potency entry in experiment [1], in experiment [4] and in experiment [8] was “inactive” each time.
As for `CC=CCC(C)C(O)C1C(=O)NC(CC)C(=O)N(C)CC(=O)N(C)C(CC(C)C)C(=O)NC(C(C)C)C(=O)N(C)C(CC(C)C)C(=O)NC(C)C(=O)NC(C)C(=O)N(C)C(CC(C)C)C(=O)N(C)C(CC(C)C)C(=O)N(C)C(C(C)C)C(=O)N1C` (configuration not stated), in experiment [2], the Potency result is “inactive”.
For `CC=CCC=CCCC(=O)[C@H]1O[C@@H]1C(N)=O`, the Potency in experiment [2] was 20.9 µM (active); in experiment [3] it was 18.7 µM (active); in experiment [8] it was 18.7 µM (active).
On to `NC(=O)c1cccc2[nH]c(-c3ccc([C@H]4CCCN4)cc3F)nc12`, for which the Potency result in experiment [6], in experiment [4] and in experiment [5] was “inactive” throughout. Moreover, in experiment [8], the Potency is 14.8 µM (active).
For `Cc1cccc(Nc2nc(-c3ccncc3)cs2)c1`, the Potency in experiment [8] is 18.7 µM (active).
